The values below come from PubChem BioAssay (NCATS).

Results filed as inconclusive are left out. Active and inactive are the calls of the source. Calls follow the shape of the dose curve; as a rule, active = well fitted inhibition curve with a large enough effect; inconclusive = small, poorly fitted or top-dose-only effect; inactive = flat fitted curve, though single readings scatter.

The nature of experiment [1]: Drug repurposing screens with cells derived from glioblastoma tumor samples (AID 1345199). Also: nearly all actives have a fitted effect of over 40% in size. The note with it: GBM patient neurospheres viability, ATP luminescence, 48 h. The gist of the method: (§1)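 Four patient lines of CD133+ GBM neurospheres were screened at several concentrations; hits were retested in those lines plus three slower-growing GBM lines, using 48-hour treatment and ATP-based viability.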

A further experiment concerns astro (control astrocytes). The experiment is described as above. The note with it: viability, ATP luminescence, 48 h; series mostly up to 45.9 µM. In outline:
as §1

Setting [2] is: at 45.9 µM (top of the series), tumour line B.
The mark [3] stands for this setting: at 45.9 µM (top of the series), tumour line D.
Where [4] appears, read: at 46 µM (top of the series), tumour line A.
[5] abbreviates: at 46.1 µM (top of the series), tumour line C.
% is scaled to controls: 0 for no effect and ±100 for the full control effect; potency is read from the fitted curve at half-maximal effect.

In the case of `NCC[C@H](O)C(=O)N[C@@H]1C[C@H](N)[C@@H](O[C@H]2O[C@H](CN)CC[C@H]2N)[C@H](O)[C@H]1O[C@H]1O[C@H](CO)[C@@H](O)[C@H](N)[C@H]1O`, the activity, negative = cell killing is -11.6% (inactive) in experiment [1] (setting [2]), -8.34% (inactive) in experiment [1] (setting [3]), -19.6% (inactive) in experiment [1] (setting [4]) and -19.9% (inactive) in experiment [1] (setting [5]). Besides, the Potency entry with astro is “inactive”.

As to `COc1cc2c(cc1OC)[C@@H](c1ccccc1)CN(C)CC2`, the activity, negative = cell killing in experiment [1] (setting [2]) is -22% (inactive); in experiment [1] (setting [3]), -9.13% (inactive); in experiment [1] (setting [5]), -17.9% (inactive). The Potency in experiment [1] (tumour line A) is 20 µM (active). Besides, the Potency entry in the experiment with astro was “inactive”.

For `CN[C@@H]1[C@@H](O)[C@@H](O[C@@H]2[C@@H](O)[C@H](O[C@H]3O[C@H](CN)[C@@H](O)[C@H](O)[C@H]3O)[C@@H](N)C[C@H]2NC(=O)C(O)CN)OC[C@]1(C)O` (stereo not given in full), the activity, negative = cell killing is -11% (inactive) in experiment [1] (setting [2]), -1.91% (inactive) in experiment [1] (setting [3]), 4.63% (inactive) in experiment [1] (setting [4]) and 1.73% (inactive) in experiment [1] (setting [5]). The Potency entry in the experiment with astro is “inactive”.

On to `CCCCCCOC(=O)c1cccnc1`, for which the activity, negative = cell killing in experiment [1] (setting [2]) is 14.4% (inactive); in experiment [1] (setting [3]) it was 7.42% (inactive); in experiment [1] (setting [4]), -5.32% (inactive); in experiment [1] (setting [5]), 1.85% (inactive). Besides, the Potency result with astro is “inactive”.

`Cn1c(O)c(N=NC(N)=S)c2ccccc21`: the activity, negative = cell killing in experiment [1] (setting [2]) is -22.4% (inactive); in experiment [1] (setting [3]), -18.5% (inactive); in experiment [1] (setting [5]) it was -19.8% (inactive). For the same compound, in experiment [1] (tumour line A), the Potency was 31.6 µM (active). Besides, the Potency result in the experiment with astro is “inactive”.

As to `CCOC(=O)c1cc(-c2ccccc2)nc2ccc(C)cc12`, the activity, negative = cell killing in experiment [1] (setting [2]) was -20.9% (inactive); in experiment [1] (setting [3]) it was 9.36% (inactive); in experiment [1] (setting [5]), -13.3% (inactive). The Potency in experiment [1] (tumour line A) was 12.6 µM (active). In the experiment with astro, the Potency entry is “inactive”.
